Rows were chosen to be rich in hits. Some 3.4% of all compounds tested hit in one or more screens of this group.
ADAM10 inh – human ADAM10 inhibitors, primary screen, biochemical, QFRET, HTS; Disintegrin and metalloproteinase domain-containing protein 10 (Homo sapiens), O14672; recombinant ADAM10, EDANS/DABCYL FRET peptide cleavage, 3 h; inhibition, % at 7 µM; 370,000 compounds, 0.62% hits;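 active = inhibition above a per-campaign cutoff equal to the mean of compounds falling between control-based bounds plus 3 SD, cut at about 20% in these data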
proKLK7 act – proKLK7 zymogen activators, primary screen, biochemical, fluorescence intensity; Kallikrein-7 (Homo sapiens), P49862; purified proKLK7, EDANS-DABCYL substrate fluorescence; 100% is mature enzyme control, 0% vehicle; activation, % at 7 µM; 370,000 compounds, 0.9% hits;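 active = activation above the mean of all tested compounds plus 3 SD, computed per campaign excluding outliers beyond control limits, cut at about 13% in these data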
PLC-beta3 inh – human PLC-beta3 inhibitors, primary screen, biochemical, fluorescence. 1-phosphatidylinositol 4,5-bisphosphate phosphodiesterase beta-3 (Homo sapiens), Q01970. Purified PLC-beta3, fluorogenic substrate. inhibition, % at 12.2 µM. 370,000 compounds, 0.18% hits. AID 720704, 2013
sPLA2-III inh – human group III sPLA2 inhibitors, primary screen, biochemical, QFRET, BODIPY PC-A2 liposome substrate; Group 3 secretory phospholipase A2 (Homo sapiens), Q9NZ20; QFRET BODIPY PC-A2 liposome hydrolysis, fluorescence; inhibition, % at 12.2 µM; 370,000 compounds, 0.56% hits;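 active = inhibition above mean plus 3 SD of compounds lying within the high and low control bounds, cut at about 19% in these data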
PLCg1 inh – PLC-gamma1 enzyme inhibitors, primary screen, biochemical, fluorescence, purified enzyme; 1-phosphatidylinositol 4,5-bisphosphate phosphodiesterase gamma-1 (Homo sapiens), P19174; AID 720700, 2013; inhibition, % at 12.2 µM; fluorogenic substrate; 370,000 compounds, 0.84% hits; in the data active = inhibition above about 9.5%
ADAM17 inh – ADAM17 inhibitors, primary screen, biochemical, QFRET. Disintegrin and metalloproteinase domain-containing protein 17 (Homo sapiens), P78536. recombinant ADAM17, EDANS/DABCYL FRET peptide cleavage. inhibition, % at 6.95 µM. 370,000 compounds, 0.83% hits;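 active = inhibition above the mean of compounds lying between control limits plus 3 SD, set per campaign, cut at about 8.5% in these data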
PLCgamma1 ctr – PLC-gamma1 enzyme inhibitors, counter-screen for PLC-beta3 inhibitor project, biochemical, fluorescence; AID 743258, 2014; inhibition, % at 12.3 µM; shares compounds with PLCg1 inh; purified PLC-gamma1, fluorogenic substrate; 3,300 compounds, 3.1% hits; in the data active = inhibition above about 9.5%
PLCbeta3 conf – PLC-beta3 inhibitor confirmation, biochemical, fluorescence, purified enzyme. AID 743261, 2014. inhibition, % at 12.3 µM. shares compounds with PLCg1 inh. 3,300 compounds, 1% hits. fluorogenic substrate fluorescence
A number is an active result; . = inactive; / = not tested or not shown. Cut-off read from the data, not from the text of the source, unless noted: active = inhibition above about 11%; inactive = the rest.

SMILES	ADAM10 inh	proKLK7 act	PLC-beta3 inh	sPLA2-III inh	PLCg1 inh	ADAM17 inh	PLCgamma1 ctr	PLCbeta3 conf
C[C@H](CO)N1C[C@H](C)[C@@H](CN(C)C(=O)c2ccccc2)OCc2cn(nn2)CCCC1=O	.	.	11	.	.	.	.	.
Cn1c(=O)c2cc(NC(=S)NC3CCCCC3)ccc2n1Cc1ccc(F)cc1	.	.	.	.	.	.	/	/
CCCCN(CCCC)CC(O)COc1ccccc1C(=O)Nc1ccccc1 (configuration not stated)	.	.	11	.	.	.	.	.
Cc1noc(C(=O)Nc2cccnc2)c1Cl	.	.	.	.	12	.	.	.
C[C@H]1CCC[C@]2(O[C@H](CCO)C[C@H](O)[C@H]2O)O1	.	.	.	.	.	.	/	/
Cc1ccc(OCC(=O)OCc2c(C)noc2C)cc1C	.	.	.	.	15	.	.	.
O=C1CCC(=O)N1c1ccc(CSc2nc3ccccc3[nH]2)cc1	.	.	.	.	10.8	.	.	.
Clc1nnc(Cl)c2c1ncn2Cc1ccccc1	.	.	.	.	11	.	.	.
Cc1ccc(Cl)c(OCC(=O)Nc2ccc3c(c2)OCCO3)c1	.	.	.	.	.	.	/	/
CCOC(=O)COc1ccc2c3c(c(=O)oc2c1)CCCC3	.	.	.	.	.	.	/	/
O=S1(=O)c2ccc(N3CCSCC3)cc2Oc2ccccc2CN1Cc1cn(Cc2ccccc2C(F)(F)F)nn1	.	.	.	.	.	.	/	/
CCC(=O)N1CCCC1(C)C(=O)Nc1ccc2scnc2c1 (configuration not stated)	.	.	.	.	12	.	.	.
COc1ccc(C2C(C(=O)Nc3ccc(C)c(C)c3)CCC(=O)N2c2ccc(OC)cc2)cc1 (configuration not stated)	.	.	.	.	.	.	/	/
COc1ccc(CN2CC(=O)N3[C@H]4c5ccc(OC)cc5OC[C@@H]4[C@H](c4ccccc4)[C@]3(C)C2=O)cc1	.	.	.	.	.	.	/	/
CN(C)CCNc1nc(-c2ccccc2CO)c2sccc2n1	.	.	.	.	.	.	/	/
CN(c1ccccc1)S(=O)(=O)c1ccc(NC(=S)NC(=O)C2CC2)cc1	.	.	.	.	10	.	.	.
C[C@H](O)[C@@H]1CN2CCc3ccc(N4CCOCC4)cc3[C@@H]2C[C@@H]1N(C)C(=O)c1ccco1	.	.	.	.	.	.	/	/
COc1cc2[nH]c3c(=O)n(CCN(C(C)C)C(C)C)cnc3c2cc1OC	.	.	.	.	.	.	/	/
O=C(Nc1ccccc1)c1ccc(CN2CCc3ccccc3C2)cc1	.	.	.	.	.	.	/	/
CC(C)Oc1ccc(CN2CCC2(C)C(=O)Nc2ccc3c(c2)OCO3)cc1 (configuration not stated)	.	.	.	.	12.4	.	.	.
Cc1c(NC(=S)N/N=C/C=C/c2ccc([N+](=O)[O-])cc2)c(=O)n(-c2ccccc2)n1C	.	.	.	.	12.1	.	11.0	.
Cn1c(=O)c2cc(S(=O)(=O)NC(Cc3ccccc3)C(=O)NCc3ccco3)ccc2n(C)c1=O (configuration not stated)	.	.	.	.	74.8	.	.	.
c1cn2c(-c3ccoc3)cncc2n1	.	.	.	.	.	.	/	/
CCN(CC(=O)Nc1ccc2c(c1)OCCO2)C(=O)COc1cc(C)ccc1Cl	.	.	.	.	11.5	.	.	.
Cc1cc(C)cc(N(CC(=O)NC2CCC(C)CC2)S(=O)(=O)c2ccccc2)c1 (configuration not stated)	.	.	.	.	.	.	/	/
SMILES	ADAM10 inh	proKLK7 act	PLC-beta3 inh	sPLA2-III inh	PLCg1 inh	ADAM17 inh	PLCgamma1 ctr	PLCbeta3 conf
CCCCNC(=O)OCCCN1CCC2(CCC(c3ccccc3)CC2)C1 (configuration not stated)	.	.	.	.	.	.	/	/
COc1ccccc1CNC(=O)CN(Cc1ccc(Cl)cc1)S(C)(=O)=O	.	.	11.0	.	.	.	.	.
Cc1cccc(Cn2cc(COC(=O)N3CCCC3)nn2)c1	.	.	.	.	.	.	/	/
c1ccc(CN2CCOCCOCCOCC2)cc1	.	.	.	.	.	.	/	/
Cc1[nH]c2ccccc2c1N=Nc1cc(C(=O)O)cc(C(=O)O)c1	.	.	.	.	11	.	.	.
COC(=O)C1CN(Cc2ccc(OC)cc2)CCS(=O)(=O)N1Cc1cn(Cc2ccc(OC)cc2)nn1 (configuration not stated)	.	.	.	.	.	.	/	/
CCCS(=O)(=O)NC(=O)C1(C)CCN(C(=O)c2cc(C)on2)C1 (configuration not stated)	.	.	.	.	9.5	.	.	.
CCCCC[C@H](C)N1C[C@H](COCc2ccccc2)Oc2cc(N3CCC[C@@H]3CO)ccc2S1(=O)=O	.	.	.	.	.	.	/	/
CNC(=O)C(=O)Nc1c(C)cc(C)cc1C	.	.	12.3	.	.	.	.	.
O=C1CCC[C@H]2C[C@H](NCc3ccccc3F)CC[C@]23CCCN13	.	/	.	.	.	.	/	/
N=C1N(C(=O)OCc2ccccc2)/C(=C\C2=CCCCC2)C(Cc2ccccc2)N1Cc1ccccc1 (configuration not stated)	.	.	.	.	.	.	/	/
O=C(c1cc(Cl)cc(Cl)c1)N1CC[C@H]2[C@H](CCCN2Cc2cc(F)cc(F)c2)C1	.	.	.	.	.	.	/	/
Cc1ccc(C)c(Cn2c(C(C)O)nc3ccccc32)c1 (configuration not stated)	.	.	.	.	10.5	.	.	.
CN1C(=O)[C@@]2(O[C@H]3[C@H]4C=C[C@@H]([C@H]5C(=O)N(Cc6ccccc6)C(=O)[C@@H]45)N3C3=C2C(=O)CC3)c2ccccc21	.	.	14.0	.	.	.	.	.
CCc1ccccc1OCC(=O)Nc1cccc(S(=O)(=O)NCc2ccco2)c1	.	.	.	.	.	.	/	/
O=C(CSc1nc2ccccc2[nH]1)NCc1ccccc1	.	.	.	.	14.4	.	.	.
O=C(Nc1ccc(F)cc1)OCc1cn(Cc2cccc(F)c2F)nn1	.	.	.	.	.	.	/	/
CCCCCC(=O)NC(=S)Nc1ccc(Cl)cn1	.	.	.	.	10	.	.	.

Screening results deposited in PubChem BioAssay by The Scripps Research Institute Molecular Screening Center.
